Experimental data reported in PubChem BioAssay (NCATS).
Records with an inconclusive call do not appear. Calls of active or inactive are those of the source. Calls follow the shape of the dose curve; as a rule, active = well fitted curve in the direction sought with a large enough effect; inconclusive = small, poorly fitted or top-dose-only effect, or another doubt; inactive = no such curve, though single readings can be large; an effect the other way counts as inactive or inconclusive.

Legend:
[1] = Cellular Toxicity (caspase-3) Mesangial (AID 660); conditions: mesangial cells, normalized: DMSO 0%, 100 µM tamoxifen 100%; at 91.7 µM (top of the series);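 also: combined caspase 3 and 7 activity read by Caspase-Glo luminescence; cells exposed to compound for 16 h before the caspase read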
Outline: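 Luminescent Caspase-Glo 3/7 readout (aminoluciferin substrate cleavage, 20 min RT) after 16 h compound exposure at 37 °C of normal human mesangial cells. Signal increase normalized between DMSO basal and 100 uM tamoxifen; Hill-equation AC50.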

[2] = Cellular Toxicity (caspase-3) SK-N-SH (AID 661); conditions: SK-N-SH caspase-3 activation, qHTS, DMSO as zero, staurosporine as full; series mostly up to 91.7 µM;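 also: cells exposed to compound for 16 hours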
Outline: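 Luminescent Caspase-Glo 3/7 read-out after 16 hr compound exposure of SK-N-SH neuroblastoma cells at 37 °C. Signal increase normalized to DMSO (basal) and 10 uM staurosporine (100%); AC50 from Hill equation fits of qHTS concentration-response data.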

[3] = Cellular Toxicity (caspase-3) H-4-II-E (AID 663); conditions: H-4-II-E rat hepatoma, scaled: DMSO 0%, 100 µM tamoxifen 100%; at 92.2 µM (top of the series)
Outline: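 H-4-II-E rat hepatoma, 1500 cells/well, 5 hr settle at 37 °C; compound 16 hr, 37 °C, complete medium; Caspase-Glo 3/7, 20 min RT; luminescence. DMSO = 0%, 100 uM tamoxifen = 100%; Hill-equation AC50.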

[4] = Cellular Toxicity (caspase-3) Hek293 (AID 664); conditions: HEK293 caspase-3 activation, DMSO = 0%, 100 µM tamoxifen = 100%; at 92.2 µM (top of the series);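 also: cells exposed to compound for 16 h at 37 °C before readout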
Outline: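 Luminescent Caspase-Glo 3/7 readout (aminoluciferin release) in HEK293 cells after 16 h compound treatment, 37 °C. Normalization: DMSO = basal, 100 uM tamoxifen = 100% stimulation. Concentration-response fitted with standard Hill equation for AC50.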

[5] = Cellular Toxicity (caspase-3) N2a (AID 665); conditions: N2a cells, luminescence, normalized: DMSO 0%, 10 µM staurosporine 100%; series mostly up to 92.2 µM;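 also: compound exposure lasted 16 h at 37 °C before readout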
Outline: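 Luminescent Caspase-Glo 3/7 readout in N2a mouse neuroblastoma cells after 16 h compound exposure at 37 °C. Signal scaled to DMSO (basal) and 10 uM staurosporine (100%). Concentration-response fitted with Hill equation for AC50.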

[6] = Cellular Toxicity (caspase-3) NIH 3T3 (AID 666); conditions: NIH 3T3 caspase-3 activation, apoptosis/toxicity, 0% DMSO, 100% is 100 µM tamoxifen; series mostly up to 92.2 µM;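 also: 0% = DMSO basal and 100% = 100 µM tamoxifen stimulation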
Outline: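 NIH 3T3, 1000 cells/well, 5 hr settle then 16 hr compound at 37°C; Caspase-Glo 3/7, 20 min RT, luminescence. DMSO = basal, 100 uM tamoxifen = 100%. Hill-equation AC50, qHTS.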

[7] = Cellular Toxicity (caspase-3) Renal Proximal Tubule (AID 667); conditions: renal proximal tubule cells, primary cells freshly taken from rat; Potency: caspase-3 activation; series mostly up to 91.7 µM;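 also: cells exposed to compound for 16 hours at 37 °C before detection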
Outline: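 Luminescent caspase 3/7 signal from peptide-aminoluciferin cleavage measures apoptosis in freshly isolated rat kidney proximal tubule cells after 16 h compound exposure. Concentration-response data are normalized to DMSO and 10 uM staurosporine, and AC50 values come from Hill equation fits.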

[8] = molecular target: Cytochrome P450 3A4 (Homo sapiens) (UniProt P08684); experiment: qHTS Assay for Inhibitors and Substrates of Cytochrome P450 3A4 (AID 884); conditions: recombinant CYP3A4, Luciferin-PPXE luminescence; series mostly up to 57.1 µM; also: % is scaled to controls: 0 for no effect and ±100 for the full control effect; nearly all actives have a fitted effect of over 50% in size
Outline: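 Luminescent readout of luciferin produced by CYP3A4 (20 nM) dealkylation of Luciferin-PPXE, 25 uM (its KM). NADPH-driven reaction ran 60 min at RT after 10 min compound preincubation; data scaled to 57 uM ketoconazole as 100% inhibition.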

[9] = Cell Viability - LYMP2-001 (AID 921); conditions: LYMP2-001 lymphoblastoid cell viability; series mostly up to 92.2 µM;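 also: 0% = DMSO only and full inhibition = tetraoctylammonium bromide control wells; nearly all actives have a fitted effect of over 70% in size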
Outline: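 CellTiter-Glo luminescence (intracellular ATP) after 24 hr compound exposure at 37 C, 2500 lymphoblastoid cells/well in complete medium. AC50 fitted with standard Hill equation; tetraoctylammonium bromide positive control.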

[10] = MultiTox-Fluor Cytotoxicity Assay - LYMP1-001 - Dead Cells (AID 946); conditions: LYMP1-001 lymphoblastoid cells, dead-cell protease fluorescence; series mostly up to 92.2 µM;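 also: 0% = DMSO and 100% = tetraoctylammonium bromide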
Outline: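 In this qHTS, 15 uM tetraoctylammonium bromide defined 100% and DMSO defined basal activity. Lymphoblastoid cells (LYMP1-001, 2500 per well) received compound for 16 hr at 37 C before a fluorogenic dead-cell substrate readout at 485/520 nm.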

[11] = MultiTox-Fluor Cytotoxicity Assay - LYMP1-001 - Live Cells (AID 947); conditions: LYMP1-001 lymphoblastoid cells, live-cell protease fluorescence viability; series mostly up to 92.2 µM;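 also: 0% = DMSO only and full inhibition = tetraoctylammonium bromide control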
[12] = Cell Viability - LYMP1-002 - Assay at 16 hr (AID 948); conditions: LYMP1-002 lymphoblastoid cell viability; series mostly up to 92.2 µM;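 also: 0% = DMSO alone and full effect = 92 µM tetraoctylammonium bromide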
Outline: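 LYMP1-002 human lymphoblastoid cells, 2500/well; 5 hr 37 C; cpd 16 hr 37 C; CellTiter-Glo 30 min RT; luminescence (ATP). Concentration-response, Hill-fit AC50. Pos ctrl tetraoctylammonium bromide.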

[13] = MultiTox-Fluor Cytotoxicity Assay - LYMP1-002 - Live Cells (AID 955); conditions: LYMP1-002 lymphoblastoid live-cell protease fluorescence viability; series mostly up to 46.1 µM;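 also: cells exposed to compound for 16 hours; % is scaled to controls: 0 for no effect and ±100 for the full control effect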
Outline: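 LYMP1-002 lymphoblastoid cells; 2500 cells/well; 16 hr compound exposure, 37 C; MultiTox-Fluor reagent 60 min RT; live-cell fluorescence Ex/Em=405/510; qHTS concentration-response, Hill-equation AC50; tetraoctylammonium bromide positive control.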

[14] = MultiTox-Fluor Cytotoxicity Assay - LYMP1-003 - Dead Cells (AID 961); conditions: LYMP1-003 lymphoblastoid cells, dead-cell protease fluorescence; series mostly up to 92.2 µM;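 also: 0% = DMSO and 100% = tetraoctylammonium bromide; nearly all actives have a fitted effect of over 70% in size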
Outline: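 Acute toxicity is scored as increased dead-cell protease activity in human lymphoblastoid LYMP1-003 cells after 16 h compound exposure in complete culture medium. Activity is normalized to DMSO basal and 15 uM tetraoctylammonium bromide as full response.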

[15] = MultiTox-Fluor Cytotoxicity Assay - LYMP1-003 - Live Cells (AID 962); conditions: LYMP1-003 lymphoblastoid cells, MultiTox-Fluor live-cell protease fluorescence; series mostly up to 92.2 µM;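 also: cells exposed to compound for 16 hours at 37 °C; 0% = DMSO only and full loss = 92 µM tetraoctylammonium bromide; cytotoxic hits lower the live-cell protease signal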
Outline: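 Readout: live-cell fluorescence (Ex/Em=405/510) from GF-AFC cleavage after 60 min MultiTox-Fluor reagent at room temperature. Lymphoblastoid LYMP1-003 cells, 16 hr compound treatment, 37 C. Concentration-response fitted to standard Hill equation for AC50.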

[16] = Cell Viability - LYMP1-003 - Assay at 24 hr (AID 963); conditions: LYMP1-003 lymphoblastoid cell viability; series mostly up to 92.2 µM;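 also: plate controls were DMSO only for no effect and tetraoctylammonium bromide positive control for full effect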
Outline: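 CellTiter-Glo luminescence (intracellular ATP) read after 24 hr, 37 C compound exposure of 2500 LYMP1-003 human lymphoblastoid cells/well in complete medium; qHTS concentration series; AC50 via standard Hill equation.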

[17] = Cell Viability - LYMP1-003 - Assay at 40 hr (AID 964); conditions: LYMP1-003 lymphoblastoid viability; series mostly up to 92.2 µM; also: % is scaled to controls: 0 for no effect and ±100 for the full control effect; nearly all actives have a fitted effect of over 60% in size
Outline: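 LYMP1-003 lymphoblastoid cells, 2500/well; 5 hr preincubation, 40 hr compound exposure, 37 C; CellTiter-Glo 30 min RT; luminescence; Hill-fit AC50. Positive control tetraoctylammonium bromide.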

[18] = Cell Viability - LYMP2-003 (AID 965); conditions: LYMP2-003 lymphoblastoid cell viability; series mostly up to 92.2 µM;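 also: cells exposed to compounds for 24 h before reading; 0% = DMSO only and full effect = 92 µM tetraoctylammonium bromide; nearly all actives have a fitted effect of over 50% in size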
Outline: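 CellTiter-Glo luminescence (cellular ATP) after 24 h compound exposure at 37 C in complete medium; 2500 cells/well, 5 h settling beforehand. Concentration-response fitted to standard Hill equation for AC50. Tetraoctylammonium bromide served as positive control.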

[19] = Cell Viability - LYMP2-004 (AID 966); conditions: LYMP2-004 lymphoblastoid cell viability, qHTS; series mostly up to 92.2 µM;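 also: plate controls were DMSO only for no effect and tetraoctylammonium bromide control for full effect; nearly all actives have a fitted effect of over 65% in size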
Outline: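 Luminescent ATP read-out (CellTiter-Glo, 30 min RT) after 24 hr compound exposure at 37 C; 2500 lymphoblastoid cells/well, complete medium. Decrease in ATP = cytotoxicity; AC50 from standard Hill model.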

[20] = MultiTox-Fluor Cytotoxicity Assay - LYMP1-002 - Dead Cells (AID 960); conditions: LYMP1-002 lymphoblastoid cells, dead-cell protease fluorescence; series mostly up to 46.1 µM;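 also: 0% = DMSO and 100% = tetraoctylammonium bromide; nearly all actives have a fitted effect of over 60% in size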
Outline: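 Readout: fluorescence at 485/520 from cell-impermeant bis-AAF-R110 cleaved by proteases leaking from damaged cells. LYMP1-002 lymphoblastoid line, 16 hr compound treatment at 37 C, concentration-response in qHTS format; Hill-equation AC50 values.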

Cytochrome P450 3A4 (Homo sapiens), sequence (P08684 whole entry, looked up): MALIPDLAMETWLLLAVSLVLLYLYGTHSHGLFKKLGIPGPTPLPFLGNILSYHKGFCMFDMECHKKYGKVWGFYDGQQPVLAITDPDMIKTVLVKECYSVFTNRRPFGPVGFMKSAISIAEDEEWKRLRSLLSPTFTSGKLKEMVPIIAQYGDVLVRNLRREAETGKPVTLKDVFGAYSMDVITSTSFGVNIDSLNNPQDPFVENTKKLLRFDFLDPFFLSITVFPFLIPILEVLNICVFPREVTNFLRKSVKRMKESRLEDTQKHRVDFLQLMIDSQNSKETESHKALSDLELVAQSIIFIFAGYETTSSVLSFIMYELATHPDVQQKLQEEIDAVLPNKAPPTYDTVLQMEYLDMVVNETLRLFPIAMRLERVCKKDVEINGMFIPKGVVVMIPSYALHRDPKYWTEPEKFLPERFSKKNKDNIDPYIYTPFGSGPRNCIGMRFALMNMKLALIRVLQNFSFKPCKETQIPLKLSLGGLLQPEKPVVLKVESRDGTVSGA

CC(C)N=C=NC(C)C
inactive: caspase-3 activation [1] -0.478% | outcome [2] | caspase-3 activation [3] 2.29% | caspase-3 activation [4] -0.83% | outcome [5] | outcome [6] | Potency [7] | Potency [8] | Potency [9] | outcome [10] | outcome [11] | outcome [12] | outcome [13] | Potency [14] | Potency [15] | Potency [16] | Potency [17] | Potency [18] | Potency [19]

Nc1ccc(Cl)cc1[N+](=O)[O-]
inactive: caspase-3 activation [1] 0.0963% | outcome [2] | caspase-3 activation [3] -0.0414% | caspase-3 activation [4] 1.61% | outcome [5] | outcome [6] | Potency [7] | Potency [8] | Potency [9] | outcome [10] | outcome [11] | outcome [12] | outcome [13] | outcome [20] | Potency [15] | Potency [16] | Potency [17] | Potency [18]

CC(C)=CCl
inactive: caspase-3 activation [1] 0.522% | outcome [2] | caspase-3 activation [3] -0.24% | caspase-3 activation [4] 1.55% | outcome [5] | outcome [6] | Potency [7] | Potency [8] | Potency [9] | outcome [10] | outcome [11] | outcome [12] | outcome [13] | Potency [15] | Potency [16] | Potency [17] | Potency [18] | Potency [19]

CC(=O)Nc1ccc(C)cc1
inactive: caspase-3 activation [1] 0.522% | outcome [2] | caspase-3 activation [3] 0.606% | caspase-3 activation [4] 0.349% | outcome [5] | outcome [6] | Potency [7] | Potency [8] | Potency [9] | outcome [10] | outcome [12] | outcome [13] | outcome [20] | Potency [14] | Potency [15] | Potency [16] | Potency [17] | Potency [18]

Cc1ccc(Cl)cc1
inactive: caspase-3 activation [1] 0.555% | outcome [2] | caspase-3 activation [3] 0.337% | caspase-3 activation [4] 0.748% | outcome [5] | outcome [6] | Potency [7] | Potency [8] | Potency [9] | outcome [10] | outcome [11] | outcome [12] | outcome [13] | outcome [20] | Potency [15] | Potency [16] | Potency [17] | Potency [18] | Potency [19]

C=C(C)C(=O)OC
inactive: caspase-3 activation [1] 0.161% | outcome [2] | caspase-3 activation [3] 1.27% | caspase-3 activation [4] 1.97% | outcome [5] | outcome [6] | Potency [7] | Potency [8] | Potency [9] | outcome [10] | outcome [11] | outcome [12] | outcome [13] | outcome [20] | Potency [15] | Potency [16] | Potency [17] | Potency [18] | Potency [19]

O=[N+]([O-])c1c(Cl)cc(Cl)cc1Cl
inactive: caspase-3 activation [1] -0.0612% | outcome [2] | caspase-3 activation [3] 0.356% | caspase-3 activation [4] -0.873% | outcome [5] | outcome [6] | Potency [7] | Potency [8] | Potency [9] | outcome [10] | outcome [11] | outcome [12] | outcome [13] | outcome [20] | Potency [15] | Potency [16] | Potency [17] | Potency [18] | Potency [19]

CCCCC(CC)COCC1CO1 (configuration not stated)
inactive: caspase-3 activation [1] -0.684% | outcome [2] | caspase-3 activation [3] -0.156% | caspase-3 activation [4] -2.33% | outcome [5] | outcome [6] | Potency [7] | Potency [8] | Potency [9] | outcome [10] | outcome [11] | outcome [12] | outcome [13] | Potency [14] | Potency [15] | Potency [16] | Potency [17] | Potency [18] | Potency [19]

Cc1cccc(C(=O)O)c1[N+](=O)[O-]
inactive: caspase-3 activation [1] 0.577% | outcome [2] | caspase-3 activation [3] 0.904% | caspase-3 activation [4] 3.47% | outcome [5] | outcome [6] | Potency [7] | Potency [8] | outcome [10] | outcome [11] | outcome [12] | outcome [13] | outcome [20] | Potency [14] | Potency [15] | Potency [16] | Potency [17] | Potency [18] | Potency [19]

O=C(Cl)c1c(Cl)cccc1Cl
inactive: caspase-3 activation [1] -0.17% | outcome [2] | caspase-3 activation [3] 0.0127% | caspase-3 activation [4] 0.529% | outcome [5] | outcome [6] | Potency [7] | Potency [8] | outcome [10] | outcome [11] | outcome [12] | outcome [13] | outcome [20] | Potency [14] | Potency [15] | Potency [16] | Potency [17] | Potency [18] | Potency [19]
